{"source": "the supplement of paper PMC8253809", "data": [{"test_system": "DIPGX29 (H3.3 K27M diffuse intrinsic pontine glioma line)", "assay": "growth inhibition (% activity, log2 RLU normalised to DMSO / staurosporine); higher = more growth inhibition", "conditions": "33 µM", "outline": "(§1)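 For each approved drug, the growth-inhibition value is the replicate median of per-plate normalised CellTiter-Glo data. Luminescence was log2-transformed and expressed as % activity between solvent and positive control wells. Drugs were applied in triplicate at a single final concentration of about 33 μM for 7 days at 37 °C, 5% CO2 to pHGG cell lines and H9-derived neural stem cells.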", "units": {"growth inhibition": "%"}, "values": [{"molecule": "CCCNC(C)C(=O)Nc1ccccc1C", "note": "(stereo not drawn)", "growth inhibition": -1.66}, {"molecule": "NS(=O)(=O)c1cc2c(cc1Cl)NCNS2(=O)=O", "growth inhibition": -1.36}, {"molecule": "CCCNC(C)C(=O)Nc1c(C)csc1C(=O)OC", "note": "(stereo not drawn)", "growth inhibition": 0.453}, {"molecule": "C[C@@H](O)[C@H]1C(=O)N2C(C(=O)O)=C(S[C@@H]3CN[C@H](C(=O)N(C)C)C3)[C@H](C)[C@H]12", "growth inhibition": -2.93}, {"molecule": "O=C(O)c1cc(/N=N/c2ccc(S(=O)(=O)Nc3ccccn3)cc2)ccc1O", "growth inhibition": 1.07}, {"molecule": "CN1C(CCl)Nc2cc(Cl)c(S(N)(=O)=O)cc2S1(=O)=O", "note": "(stereo not drawn)", "growth inhibition": 1.82}, {"molecule": "COc1ccc2cc1Oc1ccc(cc1)C[C@H]1c3c(cc4c(c3Oc3cc5c(cc3OC)CCN(C)[C@@H]5C2)OCO4)CCN1C", "growth inhibition": 1.78}, {"molecule": "CCN1CCN(C(=O)N[C@@H](C(=O)N[C@@H]2C(=O)N3[C@@H]2SC(C)(C)[C@@H]3C(=O)O)c2ccccc2)C(=O)C1=O", "growth inhibition": -0.286}, {"molecule": "COc1ccc(C2C(=O)c3ccccc3C2=O)cc1", "growth inhibition": -0.495}, {"molecule": "[Na+].[Na+].[Na+].[O]=[V]([O-])([O-])[O-]", "growth inhibition": -1.42}, {"molecule": "Cc1noc(NS(=O)(=O)c2ccc(N)cc2)c1C", "growth inhibition": -0.149}, {"molecule": "N#C[C@@H]1CCCN1C(=O)CNC12CC3CC(CC(O)(C3)C1)C2", "growth inhibition": -0.11}, {"molecule": "Oc1ccc(OCc2ccccc2)cc1", "growth inhibition": 2.78}, {"molecule": "CN(C)c1ccc(C(=C2C=CC(=[N+](C)C)C=C2)c2ccc(N(C)C)cc2)cc1", "growth inhibition": 39.6}, {"molecule": "C[C@@H](O[C@H]1OCCN(Cc2n[nH]c(=O)[nH]2)[C@H]1c1ccc(F)cc1)c1cc(C(F)(F)F)cc(C(F)(F)F)c1", "growth inhibition": 8.42}, {"molecule": "Cc1c(C(=O)NN2CCCCC2)nn(-c2ccc(Cl)cc2Cl)c1-c1ccc(Cl)cc1", "growth inhibition": -2.71}, {"molecule": "Cc1nnc(C(=O)NC(C)(C)c2nc(C(=O)NCc3ccc(F)cc3)c(O)c(=O)n2C)o1", "growth inhibition": 1.77}, {"molecule": "Cn1c(=O)c2[nH]cnc2n(C)c1=O", "growth inhibition": -2.13}, {"molecule": "CCCCCCCCCCCCCCCCCCCCCCO", "growth inhibition": 0.193}, {"molecule": "CC(C(=O)O)c1ccc(-c2ccccc2)c(F)c1", "note": "(stereo not drawn)", "growth inhibition": 0.779}, {"molecule": "NC(N)=Nc1nc(CSCC/C(N)=N/S(N)(=O)=O)cs1", "growth inhibition": -1.68}, {"molecule": "Nc1ccn(C[C@@H](CO)OCP(=O)(O)O)c(=O)n1", "growth inhibition": 1.21}, {"molecule": "N[C@@H]1CN(c2c(F)cc3c(=O)c(C(=O)O)cn([C@@H]4C[C@@H]4F)c3c2Cl)CC12CC2", "growth inhibition": 1.84}, {"molecule": "C=Cc1c(C)c2cc3nc(cc4[nH]c(cc5nc(cc1[nH]2)C(C)=C5CCC(=O)O)c(CCC(=O)OC)c4C)C1(C)C3=CC=C(C(=O)OC)C1C(=O)OC", "note": "(stereo not drawn)", "growth inhibition": 0.0791}, {"molecule": "N=c1nc(N2CCCCC2)cc(N)n1O", "growth inhibition": 0.473}, {"molecule": "CC(=O)OCC(=O)[C@@]1(O)[C@H](C)C[C@H]2[C@@H]3CCC4=CC(=O)C=C[C@]4(C)[C@@]3(F)[C@@H](O)C[C@@]21C", "growth inhibition": 6.47}, {"molecule": "Cc1ccc2c(Cl)cc(Cl)c(O)c2n1", "growth inhibition": 8.88}, {"molecule": "CCOC(=O)C1=C[C@@H](OC(CC)CC)[C@H](NC(C)=O)[C@@H](N)C1", "growth inhibition": -0.948}, {"molecule": "O=c1cc[nH]c(=O)[nH]1", "growth inhibition": 0.309}, {"molecule": "CC(C[N+](C)(C)C)OC(N)=O", "note": "(stereo not drawn)", "growth inhibition": -2.19}, {"molecule": "Cc1cccc(N(C)C(=S)Oc2ccc3ccccc3c2)c1", "growth inhibition": -3.14}, {"molecule": "O=C1c2c(O)ccc(O)c2C(=O)c2c(NCCNCCO)ccc(NCCNCCO)c21", "growth inhibition": 62.2}, {"molecule": "CCN1CCCC1CNC(=O)c1cc(S(N)(=O)=O)ccc1OC", "note": "(stereo not drawn)", "growth inhibition": 1.2}, {"molecule": "O=C1O[C@H]([C@@H](O)CO)C([O-])=C1O.[Na+]", "growth inhibition": -5.78}, {"molecule": "Cc1cc(C(C)(C)C)cc(C)c1CC1=NCCN1", "growth inhibition": -3.84}, {"molecule": "Cc1ccc(-c2cc(C(F)(F)F)nn2-c2ccc(S(N)(=O)=O)cc2)cc1", "growth inhibition": 0.436}, {"molecule": "CC[C@@H]([C@H](C)O)n1ncn(-c2ccc(N3CCN(c4ccc(OC[C@@H]5CO[C@@](Cn6cncn6)(c6ccc(F)cc6F)C5)cc4)CC3)cc2)c1=O", "growth inhibition": -3.19}, {"molecule": "O=C1CCc2ccc(OCCCCN3CCN(c4cccc(Cl)c4Cl)CC3)cc2N1", "growth inhibition": 4.57}, {"molecule": "CC(C)(C#N)c1cc(Cn2cncn2)cc(C(C)(C)C#N)c1", "growth inhibition": 1.13}]}, {"test_system": "DIPGX37 (H3.3 K27M diffuse intrinsic pontine glioma line)", "assay": "growth inhibition (% activity, log2 RLU normalised to DMSO / staurosporine); higher = more growth inhibition", "conditions": "33 µM", "outline": "as §1", "units": {"growth inhibition": "%"}, "values": [{"molecule": "CCCNC(C)C(=O)Nc1ccccc1C", "note": "(stereo not drawn)", "growth inhibition": 0.68}, {"molecule": "NS(=O)(=O)c1cc2c(cc1Cl)NCNS2(=O)=O", "growth inhibition": -0.293}, {"molecule": "CCCNC(C)C(=O)Nc1c(C)csc1C(=O)OC", "note": "(stereo not drawn)", "growth inhibition": 0.894}, {"molecule": "C[C@@H](O)[C@H]1C(=O)N2C(C(=O)O)=C(S[C@@H]3CN[C@H](C(=O)N(C)C)C3)[C@H](C)[C@H]12", "growth inhibition": 0.205}, {"molecule": "O=C(O)c1cc(/N=N/c2ccc(S(=O)(=O)Nc3ccccn3)cc2)ccc1O", "growth inhibition": -1.79}, {"molecule": "CN1C(CCl)Nc2cc(Cl)c(S(N)(=O)=O)cc2S1(=O)=O", "note": "(stereo not drawn)", "growth inhibition": 1.82}, {"molecule": "COc1ccc2cc1Oc1ccc(cc1)C[C@H]1c3c(cc4c(c3Oc3cc5c(cc3OC)CCN(C)[C@@H]5C2)OCO4)CCN1C", "growth inhibition": 2.93}, {"molecule": "CCN1CCN(C(=O)N[C@@H](C(=O)N[C@@H]2C(=O)N3[C@@H]2SC(C)(C)[C@@H]3C(=O)O)c2ccccc2)C(=O)C1=O", "growth inhibition": 0.221}, {"molecule": "COc1ccc(C2C(=O)c3ccccc3C2=O)cc1", "growth inhibition": 1.03}, {"molecule": "[Na+].[Na+].[Na+].[O]=[V]([O-])([O-])[O-]", "growth inhibition": 0.923}, {"molecule": "Cc1noc(NS(=O)(=O)c2ccc(N)cc2)c1C", "growth inhibition": -0.401}, {"molecule": "N#C[C@@H]1CCCN1C(=O)CNC12CC3CC(CC(O)(C3)C1)C2", "growth inhibition": -0.458}, {"molecule": "Oc1ccc(OCc2ccccc2)cc1", "growth inhibition": -1.94}, {"molecule": "CN(C)c1ccc(C(=C2C=CC(=[N+](C)C)C=C2)c2ccc(N(C)C)cc2)cc1", "growth inhibition": 42.1}, {"molecule": "C[C@@H](O[C@H]1OCCN(Cc2n[nH]c(=O)[nH]2)[C@H]1c1ccc(F)cc1)c1cc(C(F)(F)F)cc(C(F)(F)F)c1", "growth inhibition": 0.0612}, {"molecule": "Cc1c(C(=O)NN2CCCCC2)nn(-c2ccc(Cl)cc2Cl)c1-c1ccc(Cl)cc1", "growth inhibition": -0.227}, {"molecule": "Cc1nnc(C(=O)NC(C)(C)c2nc(C(=O)NCc3ccc(F)cc3)c(O)c(=O)n2C)o1", "growth inhibition": -0.226}, {"molecule": "Cn1c(=O)c2[nH]cnc2n(C)c1=O", "growth inhibition": 0.51}, {"molecule": "CCCCCCCCCCCCCCCCCCCCCCO", "growth inhibition": 0.0924}, {"molecule": "CC(C(=O)O)c1ccc(-c2ccccc2)c(F)c1", "note": "(stereo not drawn)", "growth inhibition": 3.25}, {"molecule": "NC(N)=Nc1nc(CSCC/C(N)=N/S(N)(=O)=O)cs1", "growth inhibition": -1.77}, {"molecule": "Nc1ccn(C[C@@H](CO)OCP(=O)(O)O)c(=O)n1", "growth inhibition": 2.43}, {"molecule": "N[C@@H]1CN(c2c(F)cc3c(=O)c(C(=O)O)cn([C@@H]4C[C@@H]4F)c3c2Cl)CC12CC2", "growth inhibition": 4.34}, {"molecule": "C=Cc1c(C)c2cc3nc(cc4[nH]c(cc5nc(cc1[nH]2)C(C)=C5CCC(=O)O)c(CCC(=O)OC)c4C)C1(C)C3=CC=C(C(=O)OC)C1C(=O)OC", "note": "(stereo not drawn)", "growth inhibition": -1.21}, {"molecule": "N=c1nc(N2CCCCC2)cc(N)n1O", "growth inhibition": -0.191}, {"molecule": "CC(=O)OCC(=O)[C@@]1(O)[C@H](C)C[C@H]2[C@@H]3CCC4=CC(=O)C=C[C@]4(C)[C@@]3(F)[C@@H](O)C[C@@]21C", "growth inhibition": 3.67}, {"molecule": "Cc1ccc2c(Cl)cc(Cl)c(O)c2n1", "growth inhibition": 2.78}, {"molecule": "CCOC(=O)C1=C[C@@H](OC(CC)CC)[C@H](NC(C)=O)[C@@H](N)C1", "growth inhibition": 0.933}, {"molecule": "O=c1cc[nH]c(=O)[nH]1", "growth inhibition": 2.71}, {"molecule": "CC(C[N+](C)(C)C)OC(N)=O", "note": "(stereo not drawn)", "growth inhibition": 0.0509}, {"molecule": "Cc1cccc(N(C)C(=S)Oc2ccc3ccccc3c2)c1", "growth inhibition": -1.11}, {"molecule": "O=C1c2c(O)ccc(O)c2C(=O)c2c(NCCNCCO)ccc(NCCNCCO)c21", "growth inhibition": 58.9}, {"molecule": "CCN1CCCC1CNC(=O)c1cc(S(N)(=O)=O)ccc1OC", "note": "(stereo not drawn)", "growth inhibition": 3.95}, {"molecule": "O=C1O[C@H]([C@@H](O)CO)C([O-])=C1O.[Na+]", "growth inhibition": -2.29}, {"molecule": "Cc1cc(C(C)(C)C)cc(C)c1CC1=NCCN1", "growth inhibition": -1.44}, {"molecule": "Cc1ccc(-c2cc(C(F)(F)F)nn2-c2ccc(S(N)(=O)=O)cc2)cc1", "growth inhibition": -3.87}, {"molecule": "CC[C@@H]([C@H](C)O)n1ncn(-c2ccc(N3CCN(c4ccc(OC[C@@H]5CO[C@@](Cn6cncn6)(c6ccc(F)cc6F)C5)cc4)CC3)cc2)c1=O", "growth inhibition": -0.0907}, {"molecule": "O=C1CCc2ccc(OCCCCN3CCN(c4cccc(Cl)c4Cl)CC3)cc2N1", "growth inhibition": 3.86}, {"molecule": "CC(C)(C#N)c1cc(Cn2cncn2)cc(C(C)(C)C#N)c1", "growth inhibition": 0.615}]}]}
